Here are results for eight molecules from PubChem BioAssay (EPA / NIEHS).

Each structure is given as a SMILES string. Values joined by “and” are separate entries in the source; they are usually repeats but may differ in a detail not shown here. Equal entries are not always repeated. Results filed as inconclusive are left out. The source holds several records for some structures; these can differ, active in one and inactive in another. Active and inactive are the calls of the source. The calls were made as follows, unless noted: active = hit-call score of the fitted dose curve at least 0.9, where 1 is the maximum; inactive = score below 0.9.

The target of test [1] is Myc proto-oncogene protein (Homo sapiens) (UniProt P01106). Nature of the test: ATG_Myc_CIS: Attagene CIS-FACTORIAL HepG2 Assay for human Myelocytomatosis (Myc) Proto-Oncogene Transcription Factor (AID 2282990). The following applies: HepG2, Attagene cis-reporter transcription factor activity; actives raise or lower the signal. The procedure, abridged:
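Cells of the HepG2 human liver line bear multiple cis-driven reporter transcription units. Reporter mRNA after 24 h exposure is reverse-transcribed, amplified, labelled and resolved by capillary electrophoresis, with gain- or loss-of-signal fitting relative to DMSO.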

A short description of test [2]: ATG_NRF2_ARE_CIS: Attagene CIS-FACTORIAL HepG2 Assay for human Nuclear Factor Erythroid 2 Related Factor 2 (NFR2) response to Antioxidant Response Elements (ARE) (AID 2282992).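 As to AC50: reporter mRNA level measured by RT-PCR and capillary electrophoresis fluorescence.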 As to conditions: HepG2 Attagene ARE/NRF2 reporter, transcription factor activity; actives raise or lower the signal. The procedure, abridged: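 Transient MRTU transfection of HepG2; 24 h compound exposure; TriZol RNA, RT with oligo(dT), PCR, 6-FAM primer extension, HpaI cut, CE. Bidirectional fit vs DMSO.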

The nature of test [3]: ATG_Oct_MLP_CIS: Attagene CIS-FACTORIAL HepG2 Assay for human Octamer-Binding Transcription Factor (Oct) (AID 2282993). The following applies: HepG2 Attagene cis-factorial Oct reporter, mRNA; actives raise or lower the signal. The procedure, abridged: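 Transfected HepG2 cells, 24 h treatment. Reporter mRNA quantified by RT-PCR–capillary electrophoresis; bidirectional fitting against DMSO.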

A short description of test [4]: BSK_3C_TissueFactor: BioMAP Diversity Plus: 3C Assay for Tissue Factor Biomarker Activity (AID 2282997). The following applies: BioMAP 3C HUVEC, tissue factor biomarker readout; actives raise or lower the signal. In outline:
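Dosing of human umbilical vein endothelial cells preceded a 24 h incubation. Tissue Factor was then read by ELISA, with increases and decreases both scored relative to DMSO controls.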

Test [5] can be described thus: BSK_3C_uPAR: BioMAP Diversity Plus: 3C Assay for Urokinase-type plasminogen activator receptor (uPAR) Biomarker Activity (AID 2282998). The following applies: BioMAP 3C HUVEC, uPAR biomarker ELISA; actives raise or lower the signal. In outline:
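Readout: ELISA for surface uPAR. System: human umbilical vein endothelial primary cells, 24 h after chemical exposure. Analysis: bidirectional fit, DMSO baseline.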
(In general: ELISA stands for enzyme-linked immunosorbent assay.)

A short description of test [6]: BSK_3C_VCAM1: BioMAP Diversity Plus: 3C Assay for Vascular cell adhesion molecule 1 (VCAM1) Biomarker Activity (AID 2282999). The following applies: BioMAP 3C HUVEC, VCAM1 ELISA, cytokine-stimulated; actives raise or lower the signal. In outline: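 Endothelial cells from human umbilical vein are treated with test chemical. At 24 h, VCAM-1 is measured by ELISA, and responses in either direction are fitted relative to DMSO.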

Test [7] can be described thus: BSK_4H_Eotaxin3: BioMAP Diversity Plus: 4H Assay for Eotaxin 3 Biomarker Activity (AID 2283000).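 As to outcome: CCL26 protein level quantified by ELISA in parallel with SRB cytotoxicity check.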 As to conditions: primary human endothelial cells (HUVEC); actives raise or lower the signal. The procedure, abridged: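 Human umbilical vein endothelial cells (BSK_4H system) dosed with test chemical; Eotaxin-3 (CCL26) measured by ELISA 24 h after dosing. Bidirectional curve fitting relative to DMSO negative control as baseline.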

Test [8] addresses human Peroxisome Proliferator-activated Receptor alpha (PPARa), PPARA (gene 5465) (UniProt Q07869). The test is described as follows: ATG_PPARa_TRANS: Attagene TRANS-FACTORIAL HepG2 Assay for human Peroxisome Proliferator-activated Receptor alpha (PPARa) (AID 2283001; active = hit-call score of the fitted dose curve at least 0.9, where 1 is the maximum). In outline: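 Read-out is fluorescence of reporter cDNA fragments resolved by capillary electrophoresis after RT-PCR. Human HepG2 liver cells carried transfected PPARa-Gal4 chimera and GAL4-UAS reporter units, treated 24 h; activity scored as increase over DMSO.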

The target in test [9] is human Retinoic Acid Receptor beta (RARb), RARB (gene 5915) (UniProt P10826). The test is described as follows: ATG_RARb_TRANS: Attagene TRANS-FACTORIAL HepG2 Assay for human Retinoic Acid Receptor beta (AID 2283004; active = hit-call score of the fitted dose curve at least 0.9, where 1 is the maximum). The procedure, abridged: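 Induction of reporter mRNA from a chimeric RARb-Gal4 construct was measured by RT-PCR, FAM labelling, HpaI digestion and capillary electrophoresis. Measurements followed 24 h compound treatment of transiently transfected human HepG2 liver cells, with DMSO as baseline.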
Sequence of human Retinoic Acid Receptor beta (RARb), RARB (gene 5915) (P10826 whole entry, looked up, the tested form may be a part): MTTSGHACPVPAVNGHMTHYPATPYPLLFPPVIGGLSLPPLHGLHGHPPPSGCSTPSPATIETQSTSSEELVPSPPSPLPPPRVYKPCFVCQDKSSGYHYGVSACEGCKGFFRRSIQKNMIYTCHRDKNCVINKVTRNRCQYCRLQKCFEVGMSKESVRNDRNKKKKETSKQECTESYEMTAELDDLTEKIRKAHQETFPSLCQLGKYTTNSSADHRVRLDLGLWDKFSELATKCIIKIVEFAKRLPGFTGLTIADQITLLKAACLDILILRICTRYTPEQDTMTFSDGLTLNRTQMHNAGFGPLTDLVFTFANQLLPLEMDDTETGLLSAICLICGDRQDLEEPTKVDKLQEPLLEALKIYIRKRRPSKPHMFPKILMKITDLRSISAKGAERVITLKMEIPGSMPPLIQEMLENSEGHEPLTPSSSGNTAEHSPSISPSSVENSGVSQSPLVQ

The nature of test [10]: BSK_3C_Proliferation: Cell Proliferation Assessment in the BioMAP Diversity Plus: 3C Assay (AID 2283006).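 As to AC50: potency may reflect either rise or fall in cell number versus DMSO.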 As to conditions: primary human endothelial cells (HUVEC). The procedure, abridged:
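Subconfluent HUVEC (3C system) cultured with chemical; relative cell number read at 48 h by sulforhodamine B total-protein staining (0.1% SRB after 10% TCA fixation, 560 nm). Bidirectional fit relative to DMSO.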

The target of test [11] is Peroxisome proliferator-activated receptor gamma (Homo sapiens) (UniProt P37231). The test is described as follows: ATG_PPARg_TRANS: Attagene TRANS-FACTORIAL HepG2 Assay for human Peroxisome Proliferator-activated Receptor-gamma (PPARg) (AID 2283007; active = hit-call score of the fitted dose curve at least 0.9, where 1 is the maximum). In outline: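 Chimeric NR-Gal4 transactivation is measured in transiently transfected HepG2 cells by reporter mRNA induction at 24 h. Detection uses RT-PCR with fluorescent labelling and capillary electrophoresis; DMSO defines baseline.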
Sequence of Peroxisome proliferator-activated receptor gamma (Homo sapiens) (P37231 whole entry, looked up, the tested form may be a part): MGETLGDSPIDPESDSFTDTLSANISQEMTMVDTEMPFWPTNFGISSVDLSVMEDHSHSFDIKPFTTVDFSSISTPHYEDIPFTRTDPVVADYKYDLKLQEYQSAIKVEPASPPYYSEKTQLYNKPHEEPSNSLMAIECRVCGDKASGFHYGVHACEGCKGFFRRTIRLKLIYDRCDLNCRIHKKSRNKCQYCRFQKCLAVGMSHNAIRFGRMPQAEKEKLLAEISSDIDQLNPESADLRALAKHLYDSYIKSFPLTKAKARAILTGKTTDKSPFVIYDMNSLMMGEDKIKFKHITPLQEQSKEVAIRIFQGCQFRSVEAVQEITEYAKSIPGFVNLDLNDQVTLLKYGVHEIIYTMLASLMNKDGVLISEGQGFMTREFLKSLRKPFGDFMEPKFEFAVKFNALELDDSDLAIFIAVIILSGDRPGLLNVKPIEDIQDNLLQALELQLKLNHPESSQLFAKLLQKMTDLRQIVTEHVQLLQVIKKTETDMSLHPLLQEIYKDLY

Test [12] deals with Nuclear receptor subfamily 1 group I member 2 (Homo sapiens) (UniProt O75469). The test is described as follows: ATG_PXR_TRANS: Attagene TRANS-FACTORIAL HepG2 Assay for human Pregnane X Receptor (PXR) (AID 2283008; active = hit-call score of the fitted dose curve at least 0.9, where 1 is the maximum). The procedure, abridged: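 Read-out is fluorescence of labelled reporter cDNA fragments separated by capillary electrophoresis after RT-PCR and HpaI digestion. Source: HepG2 cells carrying PXR-GAL4/UAS reporter constructs, treated 24 h; activity fitted upward relative to DMSO.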
Sequence of Nuclear receptor subfamily 1 group I member 2 (Homo sapiens) (O75469 whole entry, looked up, the tested form may be a part): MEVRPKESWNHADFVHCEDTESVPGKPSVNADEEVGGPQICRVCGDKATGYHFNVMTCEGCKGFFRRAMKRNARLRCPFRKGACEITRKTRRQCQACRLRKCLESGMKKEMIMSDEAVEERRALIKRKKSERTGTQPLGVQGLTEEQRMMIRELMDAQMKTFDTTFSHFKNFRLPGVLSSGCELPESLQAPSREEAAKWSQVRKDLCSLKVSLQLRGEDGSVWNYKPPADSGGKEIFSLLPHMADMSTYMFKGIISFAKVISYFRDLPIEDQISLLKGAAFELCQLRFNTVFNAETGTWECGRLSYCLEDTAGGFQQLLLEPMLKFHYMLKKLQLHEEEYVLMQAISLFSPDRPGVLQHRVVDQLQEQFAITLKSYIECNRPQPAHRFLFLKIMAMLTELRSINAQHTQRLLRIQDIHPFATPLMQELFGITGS

In test [13] the target is human RAR-related Orphan Receptor beta (RORb), RORB (gene 6096) (UniProt Q92753). The test is described as follows: ATG_RORb_TRANS: Attagene TRANS-FACTORIAL HepG2 Assay for human RAR-related Orphan Receptor beta (RORb) (AID 2283010; active = hit-call score of the fitted dose curve at least 0.9, where 1 is the maximum). In outline:
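HepG2 cells transiently transfected with GAL4-UAS reporter units expressing chimeric NR-Gal4 protein; reporter mRNA measured 24 h after dosing by RT-PCR, 6-FAM labelling and capillary electrophoresis. Gain-of-signal fitted relative to DMSO baseline.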

Test [14] deals with Cellular tumor antigen p53 (Homo sapiens) (UniProt P04637). The test is described as follows: ATG_p53_CIS: Attagene CIS-FACTORIAL HepG2 Assay for human p53 Transcription Factor (AID 2282994). As to conditions: HepG2 p53 cis-element reporter, Attagene mRNA; actives raise or lower the signal. In outline: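 HepG2, transient MRTU transfection (cis promoter elements, endogenous TFs); 24 h dosing; RNA isolation, RT-PCR, 6-FAM primer extension, HpaI digest, CE fluorescence; bidirectional fit vs DMSO.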

The target in test [15] is human RAR-related Orphan Receptor gamma (RORg), RORC (gene 6097) (UniProt P51449). The test is described as follows: ATG_RORg_TRANS: Attagene TRANS-FACTORIAL HepG2 Assay for human RAR-related Orphan Receptor gamma (RORg) (AID 2283011; active = hit-call score of the fitted dose curve at least 0.9, where 1 is the maximum). The procedure, abridged:
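Reporter transcripts from a transfected RORg-GAL4 chimera in HepG2 cells were quantified 24 h after dosing by RT-PCR, 6-FAM labelling, HpaI digestion and capillary electrophoresis; increases over DMSO baseline were fitted.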

Test [16] deals with human Peroxisome Proliferator-activated Receptor delta (PPARd), PPARD (gene 5467) (UniProt Q03181). Nature of the test: ATG_PPARd_TRANS: Attagene TRANS-FACTORIAL HepG2 Assay for human Peroxisome Proliferator-activated Receptor delta (PPARd) (AID 2283002; active = hit-call score of the fitted dose curve at least 0.9, where 1 is the maximum). In outline:
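Cell-based TRANS reporter: HepG2, transient MRTU transfection, 24 h exposure. Readout = reporter mRNA (RT-PCR/CE, 6-FAM). Gain-of-signal fit vs DMSO control.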

Test [17] has as its target Retinoic acid receptor alpha (Homo sapiens) (UniProt P10276). Nature of the test: ATG_RARa_TRANS: Attagene TRANS-FACTORIAL HepG2 Assay for human Retinoic Acid Receptor alpha (RARa) (AID 2283005; active = hit-call score of the fitted dose curve at least 0.9, where 1 is the maximum). The procedure, abridged:
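Reporter transcripts, measured by RT-PCR with fluorescent labeling and capillary electrophoresis after 24 h dosing, reflect activity of an exogenous human RARa–GAL4 fusion in transiently transfected HepG2. Fitted for increase relative to DMSO.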

Test [18] concerns the target human Retinoic Acid Receptor gamma (RARg), RARG (gene 5916) (UniProt P13631). Nature of the test: ATG_RARg_TRANS: Attagene TRANS-FACTORIAL HepG2 Assay for human Retinoic Acid Receptor gamma (RARg) (AID 2283009; active = hit-call score of the fitted dose curve at least 0.9, where 1 is the maximum). In outline: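 HepG2 transiently transfected with GAL4-UAS reporter units and chimeric NR-Gal4 constructs; 24 h compound exposure. Reporter mRNA quantified by RT-PCR, FAM labeling, HpaI digestion and capillary electrophoresis; gain-of-signal versus DMSO.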

Sequence of Myc proto-oncogene protein (Homo sapiens) (P01106 whole entry, looked up): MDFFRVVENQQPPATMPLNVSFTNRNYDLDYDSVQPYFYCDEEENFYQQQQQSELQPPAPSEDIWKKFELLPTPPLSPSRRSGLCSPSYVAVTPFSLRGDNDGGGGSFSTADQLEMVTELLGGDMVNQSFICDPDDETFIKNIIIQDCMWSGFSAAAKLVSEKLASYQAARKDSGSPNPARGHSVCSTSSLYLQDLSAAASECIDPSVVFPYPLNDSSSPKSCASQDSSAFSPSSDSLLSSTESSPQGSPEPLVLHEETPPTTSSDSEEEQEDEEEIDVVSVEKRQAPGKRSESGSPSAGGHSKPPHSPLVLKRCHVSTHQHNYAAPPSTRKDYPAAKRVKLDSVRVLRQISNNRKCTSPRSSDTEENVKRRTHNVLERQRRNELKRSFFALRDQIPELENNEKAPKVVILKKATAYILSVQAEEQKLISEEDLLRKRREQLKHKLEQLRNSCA
Sequence of human Peroxisome Proliferator-activated Receptor delta (PPARd), PPARD (gene 5467) (Q03181 whole entry, looked up): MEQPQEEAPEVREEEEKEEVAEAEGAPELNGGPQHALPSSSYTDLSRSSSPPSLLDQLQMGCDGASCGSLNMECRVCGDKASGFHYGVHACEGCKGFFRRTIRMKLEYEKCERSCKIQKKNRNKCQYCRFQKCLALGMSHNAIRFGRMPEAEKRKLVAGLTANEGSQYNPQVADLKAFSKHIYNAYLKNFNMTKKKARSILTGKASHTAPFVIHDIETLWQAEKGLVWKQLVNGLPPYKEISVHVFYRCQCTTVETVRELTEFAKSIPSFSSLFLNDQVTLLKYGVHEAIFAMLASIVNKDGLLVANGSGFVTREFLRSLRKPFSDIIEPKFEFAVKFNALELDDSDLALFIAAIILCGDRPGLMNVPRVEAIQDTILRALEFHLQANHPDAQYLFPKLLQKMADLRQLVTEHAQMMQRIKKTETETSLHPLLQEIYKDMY
Sequence of human RAR-related Orphan Receptor gamma (RORg), RORC (gene 6097) (P51449 whole entry, looked up, the tested form may be a part): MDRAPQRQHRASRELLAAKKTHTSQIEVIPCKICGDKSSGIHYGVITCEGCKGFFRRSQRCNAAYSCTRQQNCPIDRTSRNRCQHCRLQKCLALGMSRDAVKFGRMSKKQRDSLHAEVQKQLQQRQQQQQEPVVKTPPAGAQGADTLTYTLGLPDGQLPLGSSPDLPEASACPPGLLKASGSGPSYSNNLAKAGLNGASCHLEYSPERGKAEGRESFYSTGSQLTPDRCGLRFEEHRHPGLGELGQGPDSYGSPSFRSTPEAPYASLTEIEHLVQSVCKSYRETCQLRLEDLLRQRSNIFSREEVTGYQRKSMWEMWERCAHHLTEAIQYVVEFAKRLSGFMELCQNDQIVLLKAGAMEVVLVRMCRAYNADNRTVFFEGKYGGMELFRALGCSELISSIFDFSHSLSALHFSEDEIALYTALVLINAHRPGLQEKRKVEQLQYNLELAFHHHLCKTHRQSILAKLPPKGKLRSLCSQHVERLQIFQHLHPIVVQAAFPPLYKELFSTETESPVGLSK
Sequence of human RAR-related Orphan Receptor beta (RORb), RORB (gene 6096) (Q92753 whole entry, looked up, the tested form may be a part): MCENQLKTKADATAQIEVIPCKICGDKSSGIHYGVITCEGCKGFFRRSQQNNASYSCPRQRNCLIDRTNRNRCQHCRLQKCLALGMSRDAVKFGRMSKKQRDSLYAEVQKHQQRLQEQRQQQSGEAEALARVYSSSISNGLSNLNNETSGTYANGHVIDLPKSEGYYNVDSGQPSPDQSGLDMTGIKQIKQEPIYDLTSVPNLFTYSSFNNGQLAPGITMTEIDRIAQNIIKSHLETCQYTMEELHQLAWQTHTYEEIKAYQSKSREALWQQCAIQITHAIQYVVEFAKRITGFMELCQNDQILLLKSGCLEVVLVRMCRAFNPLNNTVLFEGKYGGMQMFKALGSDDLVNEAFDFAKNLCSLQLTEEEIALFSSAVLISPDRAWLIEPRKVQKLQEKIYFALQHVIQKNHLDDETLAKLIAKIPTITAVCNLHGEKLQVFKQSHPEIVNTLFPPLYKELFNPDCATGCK
Sequence of Retinoic acid receptor alpha (Homo sapiens) (P10276 whole entry, looked up, the tested form may be a part): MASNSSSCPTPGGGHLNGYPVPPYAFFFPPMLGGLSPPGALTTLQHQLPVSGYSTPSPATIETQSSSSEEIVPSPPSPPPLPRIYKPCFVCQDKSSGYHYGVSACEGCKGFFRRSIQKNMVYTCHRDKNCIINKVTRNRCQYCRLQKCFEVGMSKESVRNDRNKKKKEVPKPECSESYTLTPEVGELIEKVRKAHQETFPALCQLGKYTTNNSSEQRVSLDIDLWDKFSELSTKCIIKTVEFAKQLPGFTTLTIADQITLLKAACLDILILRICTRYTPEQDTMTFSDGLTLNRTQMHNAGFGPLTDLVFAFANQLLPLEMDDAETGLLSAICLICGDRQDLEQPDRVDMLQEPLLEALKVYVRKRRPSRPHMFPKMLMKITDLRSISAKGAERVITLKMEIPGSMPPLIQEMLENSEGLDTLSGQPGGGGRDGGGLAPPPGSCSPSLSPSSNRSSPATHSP
Sequence of human Peroxisome Proliferator-activated Receptor alpha (PPARa), PPARA (gene 5465) (Q07869 whole entry, looked up, the tested form may be a part): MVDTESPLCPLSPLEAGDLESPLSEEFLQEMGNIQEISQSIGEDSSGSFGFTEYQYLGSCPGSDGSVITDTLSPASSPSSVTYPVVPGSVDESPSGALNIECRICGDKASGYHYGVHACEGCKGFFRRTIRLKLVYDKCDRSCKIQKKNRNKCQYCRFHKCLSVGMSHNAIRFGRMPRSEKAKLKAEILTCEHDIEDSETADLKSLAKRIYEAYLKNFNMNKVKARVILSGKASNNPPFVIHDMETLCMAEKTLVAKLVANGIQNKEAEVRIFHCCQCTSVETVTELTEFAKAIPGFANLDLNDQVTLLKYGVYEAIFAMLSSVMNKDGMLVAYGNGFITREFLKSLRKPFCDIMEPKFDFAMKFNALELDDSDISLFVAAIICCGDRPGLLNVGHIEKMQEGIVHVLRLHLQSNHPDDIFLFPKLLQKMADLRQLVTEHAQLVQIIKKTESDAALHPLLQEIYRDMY
Sequence of human Retinoic Acid Receptor gamma (RARg), RARG (gene 5916) (P13631 whole entry, looked up, the tested form may be a part): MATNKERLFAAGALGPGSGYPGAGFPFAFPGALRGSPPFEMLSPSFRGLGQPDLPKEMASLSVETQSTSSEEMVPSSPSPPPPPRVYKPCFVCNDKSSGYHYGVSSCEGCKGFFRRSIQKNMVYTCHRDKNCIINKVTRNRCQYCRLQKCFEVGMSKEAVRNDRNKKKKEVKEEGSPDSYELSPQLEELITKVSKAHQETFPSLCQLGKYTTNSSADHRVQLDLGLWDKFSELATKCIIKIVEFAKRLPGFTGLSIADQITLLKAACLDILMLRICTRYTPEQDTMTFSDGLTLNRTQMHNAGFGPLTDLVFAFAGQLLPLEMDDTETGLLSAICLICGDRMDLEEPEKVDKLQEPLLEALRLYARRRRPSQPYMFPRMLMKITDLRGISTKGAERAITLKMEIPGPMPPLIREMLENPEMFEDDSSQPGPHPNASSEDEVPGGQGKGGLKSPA

The term AC50 denotes the concentration giving half of the maximal activity seen. Regarding `C=CC(C)(O)CCC=C(C)C` (stereo not given), the molecule was classed as inactive in test [1], in test [2], in test [3], in [4], in test [5] and in [6]. Further, the result in test [7], in [8], in test [9], in [10], in test [11] and in test [12] was inactive. Further, in [13], the molecule was classed as inactive. In addition, the AC50 in test [7] was 149 nM (active).

As to `CCCC(=O)OCCc1ccccc1`, the molecule was called inactive in [1], in test [2], in test [3], in [14], in test [12] and in test [15].

With `Nc1ccc2cc(S(=O)(=O)O)cc(O)c2c1N=Nc1ccccc1C(F)(F)F`, the outcome in test [1], in test [2], in test [3], in test [8], in test [16] and in [9] was inactive. Besides, the result in [17], in test [11], in [12] and in test [13] was inactive.

Regarding `C=C1C[C@]23C[C@@]1(O)CC[C@H]2[C@@]12C=C[C@H](O)[C@@](C)(C(=O)O1)[C@H]2[C@@H]3C(=O)O`, the molecule was called inactive in test [1], in test [2], in [3], in [16], in [11] and in test [15].

As to `C=CCN(CC=C)CC=C`, the outcome in [1], in [2], in [3], in [9], in test [12] and in test [15] was inactive.

For `O=Cc1ccccc1S(=O)(=O)O`, the outcome in test [1], in [2], in [3], in test [16] and in [11] was inactive.

In the case of `CN(c1nccc(=O)[nH]1)C1CCN(c2nc3ccccc3n2Cc2ccc(F)cc2)CC1`, the result in [1], in test [2], in test [3], in test [4], in test [6] and in test [7] was inactive. Further, the result in [9], in test [17], in test [10], in test [11], in [12] and in [18] was inactive. The outcome in test [15] was inactive. Also, the concentration at half-maximal activity (AC50) in test [5] is 1.84 µM (active).

`CC1(C)CCC[C@]2(C)[C@H]3CCO[C@]3(C)CC[C@@H]12`: the molecule was called inactive in [1], in [3], in [5], in test [6], in test [16] and in [11]. Besides, the molecule was called inactive in test [18] and in test [13]. Moreover, the AC50 was 155 µM (active) in test [2]; 32 µM (active) and 30.7 µM (active) in test [4]; 32.9 µM (active) in test [5]; 33.2 µM (active) and 35 µM (active) in [7]; 32.6 µM (active) and 33.6 µM (active) in [10]; 32.6 µM (active) in [12].
